In the library only some 21% were active in any assay of this set; here they are far more common.
CYP2C9 inh: blockers of cytochrome P450 2C9 activity – biochemical, luminescence, ADME assay, primary screen; P11712; CYP2C9 Supersomes, luciferin-H conversion; inhibition, % at 5 µM; 20% of 96,000 active; AID 777, 2007;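 active = blocking of liver enzyme CYP2C9 beyond about 50% at 5 µM, limit read from the data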
CYP2C9 act: human CYP2C9 activators, primary screen, biochemical, luminescence; Cytochrome P450 2C9 (Homo sapiens), P11712; recombinant CYP2C9, luciferin-H conversion; active compounds read high; factor 1 = untreated enzyme, 0 = blocked; activation factor at 5 µM; 1.4% of 96,000 active; AID 1024, 2008;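 active = activation factor of 2 or more for CYP2C9 at a 5 µM dose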;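 also: 0 = sulfaphenazole-blocked wells and 1 = vehicle-only wells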
MRP1 act: H69AR viability gain despite doxorubicin, primary screen, MRP-1 activator project, H69AR cells, CellTiter-Glo | AID 799, 2007 | viability rescue | 0.61% of 140,000 active | viability increase, % at 10 µM;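 active = viability gain under doxorubicin at or above a set limit, the compound median plus 3 SD, cut at about 4.7% in these data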;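 also: MRP-1 overexpressing cells given doxorubicin 25 µM after compound pretreatment; 18-22 h compound pretreatment then 72 h with doxorubicin before readout; 0% = doxorubicin-only wells and 100% = vehicle-treated cells without doxorubicin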
MRP reversal: reversal of MRP1-mediated doxorubicin resistance, primary screen, H69AR cells, doxorubicin co-treatment; H69AR cells + 2 uM doxorubicin, CellTiter-Glo, 72 h; 0.04% of 85,000 active; differential viability (reversal), % at 10 µM;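 active = viability drop by adding the cancer drug above about 55%, with treated viability meeting a 40% cutoff, limit read from the data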;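 also: viability without doxorubicin minus viability with 2 µM doxorubicin for each compound; larger differential means the compound sensitizes cells more to doxorubicin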
CYP2C19 act: human CYP2C19 activators, primary screen, biochemical, luminescence | activation factor at 5 µM | recombinant CYP2C19, luciferin-H EGE luminescence; active compounds read high; 0 = fully inhibited enzyme, 1 = untreated enzyme | AID 1025, 2008 | Cytochrome P450 2C19 (Homo sapiens), P33261 | 96,000 tested, under 10 active;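 active = activation factor of at least 2 at 5 µM in the primary screen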;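 also: 0 = wells with 2.5 mM tranylcypromine and 1 = vehicle-only wells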
Target sequence (P33261 whole entry, looked up): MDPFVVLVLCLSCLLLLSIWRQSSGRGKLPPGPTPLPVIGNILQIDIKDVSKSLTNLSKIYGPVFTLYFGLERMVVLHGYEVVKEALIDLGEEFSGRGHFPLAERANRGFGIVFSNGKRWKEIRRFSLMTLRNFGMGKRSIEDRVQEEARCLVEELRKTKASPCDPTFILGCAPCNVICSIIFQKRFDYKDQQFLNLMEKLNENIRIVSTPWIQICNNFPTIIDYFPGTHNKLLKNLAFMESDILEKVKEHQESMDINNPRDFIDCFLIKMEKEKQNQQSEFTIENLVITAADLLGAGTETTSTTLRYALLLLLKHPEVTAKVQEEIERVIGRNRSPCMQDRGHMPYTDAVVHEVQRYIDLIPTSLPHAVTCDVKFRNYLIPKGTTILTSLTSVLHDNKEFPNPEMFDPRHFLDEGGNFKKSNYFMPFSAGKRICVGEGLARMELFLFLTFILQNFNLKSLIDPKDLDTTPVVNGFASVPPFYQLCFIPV
CYP2C19 inh: blockers of cytochrome P450 2C19 activity – biochemical, luminescence, ADME assay, primary screen; P33261; CYP2C19 Supersomes, luciferin-H EGE luminescence, 30 min; inhibition, % at 5 µM; 21% of 96,000 active; AID 778, 2007;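 active = CYP2C19 inhibition above a set limit at 5 µM in the primary screen, cut at about 50% in these data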;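 also: plate controls were negative control wells for no effect and 2.5 mM tranylcypromine positive control for full effect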
* = called active by the depositor.

Results for Cn1c(SCC(=O)Nc2ccccc2-c2ccccc2)nnc1-c1ccco1 ?
CYP2C9 inh: 45; CYP2C9 act: 0.5; MRP1 act: -3; MRP reversal: 9; CYP2C19 act: 0.4; CYP2C19 inh: 60*

Results for CCn1ncc(C2=NOC(C(=O)NCc3ccccc3)C2)c1C (stereo unspecified) ?
CYP2C9 inh: 23; CYP2C9 act: 0.8; MRP1 act: -1; MRP reversal: -19; CYP2C19 act: 0.4; CYP2C19 inh: 57*

Results for COC(=O)COC(=O)CC(CC(N)=O)c1ccccc1 (stereo unspecified) ?
CYP2C9 inh: 5; CYP2C9 act: 1; MRP1 act: 0; MRP reversal: -7; CYP2C19 act: 0.8; CYP2C19 inh: 18

What do the screens show for `COc1cc(C(=O)NCc2nnc(SCC(=O)Nc3cc(C)cc(C)c3)o2)cc(OC)c1OC`?
CYP2C9 inh: -10; CYP2C9 act: 1.1; MRP1 act: -2; MRP reversal: 5; CYP2C19 act: 1.1; CYP2C19 inh: -13

How did Cc1cc(Cl)ccc1NC(=S)NCc1ccccc1 do in these assays?
CYP2C9 inh: 20; CYP2C9 act: 0.8; MRP1 act: -7; CYP2C19 act: 0.2; CYP2C19 inh: 77*

How did Cc1ccc(S(=O)(=O)NC2c3cccc4cccc(c34)C2Sc2ncccn2)cc1 (stereo unspecified) do in these assays?
MRP1 act: -2

How did Cc1ccc(N2CCn3c2nc2c3c(=O)n(CCc3ccccc3)c(=O)n2C)cc1 do in these assays?
MRP reversal: -14

What do the screens show for `CCOc1ccc(C(=O)Nc2c(C(N)=O)oc3ccccc23)cc1`?
MRP1 act: -5; MRP reversal: -9

How did COc1ccc(-c2nc3ccccc3c(=O)n2CCOc2cccc(C)c2C)cc1 do in these assays?
MRP1 act: -1

How did COc1ccc(-c2noc(C3CCCN(C(=O)CCc4ccccc4)C3)n2)cc1 (stereo unspecified) do in these assays?
CYP2C9 inh: 70*; CYP2C9 act: 0.3; MRP1 act: -1; MRP reversal: 6; CYP2C19 act: 0.6; CYP2C19 inh: 44

How did Cc1ccc(/C=N/NC(=O)C(C)Oc2ccccc2[N+](=O)[O-])s1 (stereo unspecified) do in these assays?
MRP1 act: 1

What do the screens show for `COC(=O)C1CCN(c2cc(=O)n(-c3ccc(OC)cc3)c(=O)[nH]2)CC1`?
CYP2C9 inh: -26; CYP2C9 act: 1.3; MRP1 act: -2; MRP reversal: 8; CYP2C19 act: 1.2; CYP2C19 inh: -23

Results for COc1nc(-c2ccccc2)cc(-c2ccc(OC)c(OC)c2)n1 ?
CYP2C9 inh: 80*; CYP2C9 act: 0.2; MRP1 act: -1; CYP2C19 act: 0.2; CYP2C19 inh: 76*

What do the screens show for `O=C(O)C1CCCCC1C(=O)Nc1ccccc1Cl` (stereo unspecified)?
CYP2C9 inh: 46; CYP2C9 act: 0.5; MRP1 act: -2; MRP reversal: -3; CYP2C19 act: 0.4; CYP2C19 inh: 64*

How did Cc1cc(C)nc(Sc2c(C)nn(-c3ccccc3)c2C)n1 do in these assays?
CYP2C9 inh: 25; CYP2C9 act: 0.8; MRP1 act: -1; MRP reversal: -2; CYP2C19 act: 0.1; CYP2C19 inh: 91*

What do the screens show for `Cc1ccc(NC(=O)c2sc(Cl)nc2-c2ccccc2)cc1C`?
CYP2C9 inh: 16; CYP2C9 act: 0.8; MRP1 act: 0; CYP2C19 act: 0.8; CYP2C19 inh: 16

How did COc1cc(C(=O)Nc2ccc(S(=O)(=O)N(C)c3ccccc3)cc2)cc(OC)c1OC do in these assays?
MRP1 act: -4

How did CS(=O)(=O)N(CC(=O)N1CCC(C(N)=O)CC1)c1ccc(Oc2ccccc2)cc1 do in these assays?
CYP2C9 inh: 3; CYP2C9 act: 1; MRP1 act: -1; MRP reversal: 0; CYP2C19 act: 1.1; CYP2C19 inh: -10

How did COc1cccc(Nc2nc(-c3sc(N)nc3C)cs2)c1 do in these assays?
CYP2C9 inh: 74*; CYP2C9 act: 0.3; MRP1 act: -3; MRP reversal: -12; CYP2C19 act: 0.4; CYP2C19 inh: 59*

How did CC(=O)c1ccc(NC(=O)CCn2c(=O)oc3ccccc32)cc1 do in these assays?
CYP2C9 inh: 23; CYP2C9 act: 0.8; MRP1 act: -1; MRP reversal: 0; CYP2C19 act: 0.7; CYP2C19 inh: 31

Results for Cc1ccc(S(=O)(=O)NCCC(=O)NC2CCCC2)cc1 ?
CYP2C9 inh: -148; CYP2C9 act: 2.5*; MRP1 act: -2; MRP reversal: -11; CYP2C19 act: 0.9; CYP2C19 inh: 13

Results for O=C(Nc1ccc(Cl)cc1)N1CCC(c2nc(-c3ccc(F)cc3)no2)CC1 ?
CYP2C9 inh: -5; CYP2C9 act: 1.1; MRP1 act: -1; MRP reversal: -9; CYP2C19 act: 0.9; CYP2C19 inh: 6

What do the screens show for `COC(=O)c1ccc(-c2ccco2)n1Cc1nc(-c2ccc(OC)c(OC)c2)oc1C`?
CYP2C9 inh: 44; CYP2C9 act: 0.6; MRP1 act: -2; MRP reversal: 1; CYP2C19 act: 0.9; CYP2C19 inh: 14

Results for CCOC(=O)c1cc(CC)sc1NC(=O)c1cc(OC)c(OC)c(OC)c1 ?
CYP2C9 inh: 62*; CYP2C9 act: 0.4; MRP1 act: 1; MRP reversal: 3; CYP2C19 act: 0.9; CYP2C19 inh: 14

How did CCOc1ccccc1OCCCC(=O)N1CCN(S(=O)(=O)c2cccc(F)c2)CC1 do in these assays?
CYP2C9 inh: 36; CYP2C9 act: 0.6; MRP1 act: -4; MRP reversal: -9; CYP2C19 act: 0.3; CYP2C19 inh: 75*

What do the screens show for `CC1CC(C)CN(C(=O)c2ccccc2Nc2ccc(SC(F)F)cc2)C1` (stereo unspecified)?
CYP2C9 inh: 76*; CYP2C9 act: 0.2; MRP1 act: -4; MRP reversal: 0; CYP2C19 act: 0.2; CYP2C19 inh: 81*

Compound activity from PubChem.
